This is a sample that favours compounds with a hit; in the whole collection about 19% have one here.
TDP1 cell CPT: growth inhibition of DT40 Tdp1-/-;hTDP1 cells with camptothecin (screen for TDP1 inhibitors); chicken DT40 Tdp1-/-;hTDP1 cells + 20 nM CPT, ATP luminescence, 48 h; AID 686979; 12% of 420,000 active; Potency, µM (titrated, usually from 46.2 µM), for inactives: top-dose activity change, negative = growth inhibition, most hits filed as inhibitors; note: potency is the fitted concentration of half-maximal effect; nearly all actives have a fitted effect of over 55% in size
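Chicken DT40 Tdp1-/- cells complemented with human TDP1, 400 cells/well, exposed to compounds plus 20 nM camptothecin for at least 48 h at 37 C; viability read as ATP content by CellTiter-Glo luminescence.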
HT1080NT lethal: kills 2HG-producing HT-1080-NT fibrosarcoma cells; HT-1080-NT fibrosarcoma viability, CellTiter-Glo ATP luminescence, 48 h; Potency, µM (series often up to 46.1 µM), without a hit: at the highest dose activity, negative = less viability, usual class: cytotoxic; 1.6% of 360,000 active; AID 686970;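 note: NT is the 2HG producing partner of a matched IDH1 knockdown line; potency is the fitted concentration of half-maximal effect; 0% = DMSO-treated cells and -100% = media-only wells without cells; nearly all actives have a fitted effect of over 55% in size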
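Fibrosarcoma NT cells, 750 per well in 5% FBS RPMI, were exposed to compound for 48 hours. Viability: CellTiter-Glo luminescence.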
DT40 TDP1 no CPT: qHTS for Inhibitors of human tyrosyl-DNA phosphodiesterase 1 (TDP1): qHTS in cells in absence of CPT; 15% of 420,000 active; Potency, µM (highest dose often 46.2 µM), without a hit: at the top dose activity change, negative = growth inhibition, actives largely listed as inhibitors; DT40 Tdp1-/- hTDP1 cells, no CPT, ATP luminescence, 48 h; note: potency is the fitted concentration of half-maximal effect; nearly all actives have a fitted effect of over 55% in size
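Luminescent ATP content (CellTiter-Glo) served as the growth readout. Knockout chicken DT40 cells expressing human TDP1 were exposed to compounds without camptothecin for a minimum 48 hr at 37 °C.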
IL1B secr inh: inflammasome signaling inhibition, IL-1 beta readout. THP-1 LPS/ATP IL-1B secretion, AlphaLISA, 16 h; hits give low values. 4.7% of 360,000 active. activity change, % at 57.5 µM; in the data active = activity change below about -50%; inconclusive = mostly about -30% to -49%
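Secreted IL-1B measured by AlphaLISA bead assay after 16 h compound exposure of THP-1 cells; compounds (final up to 57.5 uM) added 1 h before LPS (250 ng/mL) and ATP (1.25 mM) stimulation; lower signal means less secretion.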
HT1080 IDH1KD tx: kills HT-1080 cells with IDH1 knockdown; Potency, µM (highest dose often 46.1 µM), for inactives: top-dose activity, negative = toxicity, hits mostly cytotoxic; HT-1080 IDH1 knockdown viability, ATP luminescence, 48 h; 2% of 360,000 active;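 note: potency is the fitted concentration of half-maximal effect; 0% = DMSO wells and -100% = cell-free medium wells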
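Using the IDH1-knockdown HT-1080 line run in the same batch and compound series as the NT line, viability after 48 h at 37 °C was determined by CellTiter-Glo luminescence and expressed as % activity.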
Numbers without * were called inactive; i = inactive; ? = inconclusive; . = no result shown. Unless noted, calls come from the whole dose curve; as a rule, active = well fitted curve in the direction sought with a large enough effect; inconclusive = small, poorly fitted or top-dose-only effect, or another doubt; inactive = no such curve, though single readings can be large; an effect the other way counts as inactive or inconclusive. Unless noted, % is set by controls: 0 for no effect and ±100 for the full control effect.

SMILES	TDP1 cell CPT	HT1080NT lethal	DT40 TDP1 no CPT	IL1B secr inh	HT1080 IDH1KD tx
COC(CNC(=O)C1CCC(CNS(=O)(=O)c2c(C)cc(C)cc2C)CC1)OC (configuration not stated)	-22%	0%	-24%	2	0%
CC(C)Cn1c(-c2csc3c2CCCC3)n[nH]c1=S	-20%	17%	?	9	0%
Cc1cc(=O)cc(C)n1-c1ccc(F)cc1F	-19%	-3%	-13%	17	1%
COc1ccc(-c2cc3c(=O)n(CC(=O)NCCCN4CCC(N5CCCCC5)CC4)ncn3n2)cc1	15µM*	-14%	?	-12	-1%
COc1ccc(C(=O)c2sc3nc4c(c(C(F)(F)F)c3c2N)CN(C(C)=O)CC4)cc1OC	18µM*	.	16µM*	.	.
Cc1cccc(N2CCN(C(=O)c3cn(C4CCCCC4)c(=O)c4c3c3ccccc3n4C)CC2)c1C	?	.	16µM*	.	.
O=C(c1ccc(Cl)c([N+](=O)[O-])c1)N(Cc1ccccc1)C1CCS(=O)(=O)C1 (configuration not stated)	-18%	2%	?	-13	12%
CNc1ncncc1-c1c(C)noc1C	?	.	25%	.	.
COc1ccc(C(=O)CCS(=O)(=O)c2ccc(C)cc2)cc1OC	3.7µM*	-6%	3.3µM*	-82*	?
CCc1cc(=O)oc2cc(C)cc(OCC(=O)N3CCC(C(=O)NC(C)C)(c4ccccc4)CC3)c12	23µM*	-27%	21µM*	?	-16%
COc1ccc(NS(=O)(=O)c2csc(C(=O)N3CCCC3)c2)c(OC)c1	?	-21%	?	17	5%
Cc1cccc(C)c1OCc1nc2c3cnn(-c4cccc(F)c4)c3ncn2n1	18µM*	.	16µM*	.	.
COc1ccc(S(=O)(=O)N2CCN(C(=O)COc3ccc(C)c(C)c3)CC2)cc1OC	?	-3%	-29%	-5	2%
O=C(c1ccc(Cn2ccc([N+](=O)[O-])n2)cc1)N1CCN(Cc2ccccc2)CC1	4%	-16%	?	-19	6%
Cc1cccc(C(C)(C)C)c1OCCCCN1CCCC1	?	-20%	23µM*	-21	?
CCc1ccc(-c2cc(C)no2)cc1S(=O)(=O)N1CCN(c2ccc(OC)cc2)CC1	21µM*	?	?	-2	?
CC(c1nc2ccccc2[nH]1)n1c(=O)c(-c2ccco2)nc2ccccc21 (configuration not stated)	13µM*	-18%	18µM*	?	-9%
Cc1ccc(/C=C2\SC(=S)N(CCC(=O)N3CCCCC3)C2=O)cc1	?	4%	21µM*	-9	2%
Cc1cc(NC(=O)CSc2nc3ccccc3[nH]2)n(-c2ccccc2)n1	?	-1%	?	0	-11%
Cn1c2ccccc2c(=O)c2c(=O)n(-c3ccccc3)c(-c3ccc(C(C)(C)C)cc3)nc21	?	-7%	?	65	8%
Cc1ccc(OCCCC(=O)Nc2cc(Cl)ccc2-n2cncn2)cc1	-14%	0%	?	8	0%
Cc1ccc(CNC(=O)C2CCCN(S(=O)(=O)c3c(C)noc3/C=C/N(C)C)C2)cc1 (configuration not stated)	?	1%	?	-12	-1%
CN(C)c1ccc(/C=N/c2cc(-c3ccccc3)nn2-c2ccccc2)cc1	-11%	0%	?	?	2%
Cc1ccc(CNC(=O)Cn2cc(C(=O)c3ccc(Cl)cc3)c(=O)c3ccc(C)nc32)cc1	16µM*	.	16µM*	.	.
Cc1c(Cl)ccc2c(C(O)CBr)cc(-c3ccccc3)nc12 (configuration not stated)	?	?	16µM*	-86*	?
SMILES	TDP1 cell CPT	HT1080NT lethal	DT40 TDP1 no CPT	IL1B secr inh	HT1080 IDH1KD tx
NCCCNC(=O)Cn1c(=O)c2c3c(sc2n(Cc2ccccc2)c1=O)CCCC3	21µM*	-3%	?	3	-10%
COc1ccc(OC)c(/C=C/C(=O)OCC(=O)Nc2cccc(C(C)=O)c2)c1	16µM*	17%	?	8	20%
CC(C)Cn1c(CN2CCN(c3ccccc3F)CC2)nc2c1c(=O)[nH]c(=O)n2C	-29%	1%	?	-8	0%
COc1ccc(-c2nn(-c3ccccc3)cc2CN(C)CCn2ccnc2C)c(F)c1	18µM*	0%	?	?	-5%
Cc1cccc(C(=O)Nc2ccccc2NC(=O)c2cccc(C)c2)c1	-13%	-5%	?	-14	-4%
O=C(N/N=C/C=C/c1ccccc1)c1n[nH]c2c1CCC2	1.6µM*	1.8µM*	0.82µM*	68	1.3µM*
COc1ccc(CCNc2ncnc3c2c(C)c(C)n3CCO)cc1OC	21µM*	6%	8.2µM*	-1	1%
CN(NC1OC(=O)c2ccccc21)c1ccc(Cl)cc1[N+](=O)[O-] (configuration not stated)	2%	-2%	5%	9	-18%
CCOC(=O)C1=C(C)Nc2sc(C(=O)c3ccc(C)cc3)c(N)c2C1c1ccc(C(=O)OC)cc1 (configuration not stated)	?	1%	?	-29	-17%
Cc1cc(C)c(C)c(S(=O)(=O)N2CCC(C(=O)N3CCCCCCC3)CC2)c1C	?	7%	?	26	5%
COc1ccc(CCNC(=O)c2ccc(Br)cc2)cc1	-11%	16%	-21%	10	18%
O=C(Nc1c(-c2ccc(F)cc2)nc2ccccn12)c1ccccc1F	-21%	.	?	.	.
c1ccc(Cn2c(CNc3nc4ccccc4n3CCN3CCCCC3)nc3ccccc32)cc1	?	21µM*	?	-51*	23µM*
O=C(CN1c2cccc3cccc(c23)S1(=O)=O)NCCc1ccc(F)cc1	-23%	0%	0%	45	-2%
O=C(NCc1ccccc1)C(CCc1ccccc1)n1c(=O)c(-c2cc3ccccc3[nH]2)nc2ccccc21 (configuration not stated)	13µM*	?	9.2µM*	22	?
O=C(NCCCNc1ccc(C(F)(F)F)cc1[N+](=O)[O-])c1cc(F)c(F)cc1Cl	?	?	18µM*	-22	?
N=c1n(CCN2CCCC2)c2ccccc2n1CC(O)c1ccc(Cl)c(Cl)c1 (configuration not stated)	5.8µM*	?	3.7µM*	-22	?
O=C(c1ccccc1F)N1c2nc(-c3ccco3)nn2C2(CCCCC2)[C@@H]2CCCC[C@@H]21	?	.	18µM*	.	.
C=CCn1cc(/C=N/NC(=O)COc2cccc3cccnc23)c2ccccc21	15µM*	?	16µM*	-14	-24%
COc1ccc(CN(C)C(=O)C23CC4CC(CC(Cl)(C4)C2)C3)c(OC)c1OC	23µM*	5%	21µM*	?	1%
O=C(NCCc1ccccc1)c1ccc(NC(=O)C2CCCCC2)cc1	-21%	9%	-22%	25	8%
